Data on 21 compounds can be found in PubChem BioAssay (NCI).

Assay [1] is described as follows: NCI Yeast Anticancer Drug Screen. Data for the rad50 strain (AID 155).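 Also: 0% = growth of vehicle-only cultures of the same strain.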 The settings on record: S. cerevisiae rad50 strain growth inhibition; at 50.0 µM; hits give high values. A digest of the protocol:
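Inhibition values express reduced yeast growth in compound-treated cultures relative to vehicle-treated controls.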

Assay [2] can be described thus: NCI Yeast Anticancer Drug Screen. Data for the mec2-1 strain (AID 157). Conditions: S. cerevisiae mec2-1 strain, at 50.0 µM, hits give high values. A digest of the protocol: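 Using mec2-1 yeast: add compound, measure growth, express inhibition versus vehicle-treated cultures.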
Assay [3] in a line: NCI Yeast Anticancer Drug Screen. Data for the sgs1 mgt1 strain (AID 161).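 Also: 0% = growth of cultures given vehicle only.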 The settings on record: S. cerevisiae sgs1 mgt1 strain, at 50.0 µM, hits give high values. A digest of the protocol: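 Growth of a repair-deficient yeast mutant was monitored after compound treatment and expressed as inhibition relative to vehicle-treated cultures.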
A short description of assay [4]: NCI Yeast Anticancer Drug Screen. Data for the cln2 rad14 strain (AID 165).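 Also: 0% = growth equal to vehicle treated cultures.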 Conditions: S. cerevisiae cln2 rad14 strain, at 50.0 µM, hits give high values. A digest of the protocol:
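Yeast strain cln2 rad14, bearing defects in cell cycle control and DNA repair, serves as the test system; values reflect growth inhibition compared with vehicle.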

A short description of assay [5]: NCI Yeast Anticancer Drug Screen. Data for the bub3 strain (AID 167). Conditions: S. cerevisiae bub3 mutant strain, at 50.0 µM, hits give high values. A digest of the protocol:
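Steps: expose the mutant yeast strain to compound; grow alongside vehicle-treated cultures; measure growth; express inhibition against the vehicle cultures.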

Assay [6] can be described thus: NCI Yeast Anticancer Drug Screen. Data for the mlh1 rad18 strain (AID 175). Conditions: S. cerevisiae mlh1 rad18 strain growth inhibition; at 50.0 µM; hits give high values. A digest of the protocol:
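Steps: expose repair-defective yeast to compound; measure growth; express inhibition against vehicle-treated controls.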

The panel holds about 79,000 compounds, 15% with a hit somewhere; the sample as a whole holds those more often. Unmarked numbers belong to inactive results. The source made the active and inactive calls. Rule as the data show it: active = growth inhibition above about 70%; inactive = the rest.

As for `COC(=O)C1=CO[C@@H](C)[C@@H]2Cn3ccc4c5ccccc5nc-4c3C[C@H]12`, the growth inhibition is 2.4% in assay [1]; -17.4% in assay [2]; 14% in assay [3]; 4.5% in assay [4]; -3.9% in assay [5]; 1.4% in assay [6].

For the compound `O=C(Nc1ccccn1)c1ccccc1`, the growth inhibition in assay [1] is 35%; in assay [2] it was 19.6%; in assay [3] it was 15.6%; in assay [4], 11.6%; in assay [5], 26.4%; in assay [6], 31.8%.

In the case of `c1cc2c3c(cc4c(c3c1)CCCC4)CC2`, the growth inhibition in assay [1] was -6.95%; in assay [2], -20.9%; in assay [3], -12.9%; in assay [4], -23.6%; in assay [5], 5.45%; in assay [6] it was -4.75%.

As to `CCOC(=O)[C@@]12[C@H](N3C(=O)c4ccccc4C3=O)C(=O)N1CCS2(=O)=O`, the growth inhibition was -1.9% in assay [1]; -5.7% in assay [2]; -29.4% in assay [3]; -22.9% in assay [4]; -1.5% in assay [5]; 6.95% in assay [6].

For `O=C(NC(Cc1ccccc1)C(=O)NNc1ccccc1Cl)OCc1ccccc1` (stereo unspecified), the growth inhibition in assay [1] was 92.4% (active); in assay [2] it was 86.3% (active); in assay [3], 94.7% (active); in assay [4], 55.5%; in assay [5], 80% (active); in assay [6] it was 89.5% (active).

With `SC1CCCN(Cc2ccccc2)C1` (stereo unspecified), the growth inhibition was 24.9% in assay [1]; 4.9% in assay [2]; 2.15% in assay [3]; 33.8% in assay [4]; 8.9% in assay [5]; 17.6% in assay [6].

For `C/C(CC(O)(C(F)(F)Cl)C(F)(F)Cl)=N\NC(N)=S`, the growth inhibition in assay [1] is 29.9%; in assay [2] it was -3.05%; in assay [3], 0.1%; in assay [4] it was 20.1%; in assay [5] it was -0.55%; in assay [6], 25.2%.

Consider `COc1ccc(NC(=O)Nc2ccc(Cl)cc2C)cc1`, for which the growth inhibition in assay [1] was -13.4%; in assay [2] it was -2.8%; in assay [3], -11.6%; in assay [4], -12.2%; in assay [5], -12.5%; in assay [6] it was -15.2%.

As for `N#C/C(=C1\OC(=O)C(c2ccc(Br)cc2)=C1O)c1ccc(Br)cc1`, the growth inhibition in assay [1] was 8.15%; in assay [2], 2.45%; in assay [3], -4%; in assay [4], 5.3%; in assay [5] it was -3.85%; in assay [6] it was 26.4%.

For the compound `Fc1ccc(-c2nnc(-c3ccccc3)o2)cc1`, the growth inhibition in assay [1] is 21.4%; in assay [2] it was 19.1%; in assay [3] it was 25.2%; in assay [4], 7.2%; in assay [5], 31.4%; in assay [6], 8.15%.

Turning to `CN(C)C(=NN)N(C)C`, the growth inhibition is 0.5% in assay [1]; -2.3% in assay [2]; 1.55% in assay [3]; -34% in assay [4]; 3.6% in assay [5]; -3.9% in assay [6].

As to `CS(=O)(=O)Nc1ccc(C(=O)CCN2CCCCCC2)cc1`, the growth inhibition in assay [1] is -4.35%; in assay [2] it was 8.9%; in assay [3] it was -28.9%; in assay [4] it was -6.6%; in assay [5] it was -27.5%; in assay [6] it was -23.1%.

For the compound `O=C1Cc2c([nH]c3ccccc23)-c2cc(Br)ccc2N1`, the growth inhibition in assay [1] was 13.4%; in assay [2], 6.85%; in assay [3], -2%; in assay [4] it was 2.9%; in assay [5] it was 31.6%; in assay [6], 2.9%.

As to `CCN(CCO)CCCC(C)Nc1ccnc2cc(Cl)ccc12` (stereo unspecified), the growth inhibition in assay [1] is -43.2%; in assay [2], -66.5%; in assay [3], -33.4%; in assay [4], -132%; in assay [5] it was -45.9%; in assay [6] it was -63.4%.

As for `O=C(N/N=C/C=C/c1ccccc1)NNC(=O)c1cc([N+](=O)[O-])cc([N+](=O)[O-])c1`, the growth inhibition in assay [1] was 31%; in assay [2] it was 10.8%; in assay [3] it was 38.3%; in assay [4], 13.8%; in assay [5] it was 2.65%; in assay [6], 24.2%.

As to `[Cu+2].[O-]C1c2c(ccc3ccccc23)-c2ccccc2C1N=Nc1ccccc1.[O-]c1c(N=Nc2ccccc2)c2ccccc2c2ccc3ccccc3c12` (stereo unspecified), the growth inhibition in assay [1] was -19.1%; in assay [2], -20.7%; in assay [3] it was -7.8%; in assay [4], -20.4%; in assay [5], -10.9%; in assay [6], -20.2%.

On to `Nc1nc(N)c(-c2ccc(Cl)cc2)c(CNc2cccc([N+](=O)[O-])c2)n1`, for which the growth inhibition is 90.9% (active) in assay [1]; 91.3% (active) in assay [2]; 97.7% (active) in assay [3]; 95% (active) in assay [4]; 98.1% (active) in assay [5]; 99.2% (active) in assay [6].

On to `C[C@H]1C(=O)c2c(cc(O)c(C3OC(CO)C(O)C(O)C3O)c2O)OC1c1ccc(O)c(O)c1` (stereo partly specified), for which the growth inhibition in assay [1] was 2.65%; in assay [2], -18.6%; in assay [3], -16.8%; in assay [4], 8.45%; in assay [5] it was -0.25%; in assay [6], 12.6%.

On to `O=C(O)C1=C(C(=O)O)C2CCCC3C4CCCCC4N(N1)C23` (stereo unspecified), for which the growth inhibition in assay [1] is 20.1%; in assay [2] it was -13.9%; in assay [3], -20.4%; in assay [4], 3.9%; in assay [5], 1.15%; in assay [6], 22.9%.

With `N=C1N(S(=O)(=O)c2ccccc2)[C@@H](Cc2ccccc2)[C@H](c2ccccc2)C1(c1ccccc1)c1ccccc1`, the growth inhibition is -25.1% in assay [1]; -7.3% in assay [2]; 6.05% in assay [3]; -29.6% in assay [4]; -3.5% in assay [5]; 18.2% in assay [6].

Turning to `CSCCCCCSC`, the growth inhibition in assay [1] was 0.6%; in assay [2], -27.1%; in assay [3], -25.3%; in assay [4] it was 0.45%; in assay [5], -3.75%; in assay [6], 0.55%.
